These results are taken from PubChem BioAssay (Tox21).

Experiment [1] is described as follows: qHTS assay for small molecule agonists of the p53 signaling pathway (AID 651631; calls by dose curve; also: nearly all actives have a fitted effect of over 15% in size; also: potency is read from the fitted curve at half-maximal effect). Summed up: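 Readout was fluorescence from the LiveBLAzer FRET substrate, applied for 2 h at room temperature after 16 h compound exposure at 37 °C. Cells were the p53RE-bla HCT-116 line, with beta-lactamase driven by p53 response elements.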
A short description of experiment [2]: qHTS assay for small molecules that induce genotoxicity in human embryonic kidney cells expressing luciferase-tagged ATAD5 (AID 651632). Also: nearly all actives have a fitted effect of over 15% in size. Summed up: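 DMSO vehicle served as the control. HEK293T reporter cells, 16 hr at 37C, then 30 min Amplite at room temperature; ATAD5 induction is measured as luciferase activity.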
Background: In qHTS, concentration-response curves come from the screen itself.

A short description of experiment [3]: qHTS assay for small molecule agonists of the p53 signaling pathway - cell viability (AID 651633; calls by dose curve; also: nearly all actives have a fitted effect of over 30% in size; also: potency is read from the fitted curve at half-maximal effect). The method, boiled down:
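p53RE-bla cells, seeded at 4,000 per well and rested 5 h at 37 C/5% CO2, received compounds in DMSO for 16 h at 37 C. CellTiter-Glo was then added, and luminescence was read after 30 min at room temperature to gauge cytotoxicity.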

Experiment [4] can be described thus: qHTS assay for small molecules that induce genotoxicity in human embryonic kidney cells expressing luciferase-tagged ATAD5 - cell viability (AID 651634; calls by dose curve; also: nearly all actives have a fitted effect of over 25% in size). The method, boiled down:
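Here HEK293T cells with the ATAD5 luciferase reporter are incubated with test compounds for 15.5 hr, and cytotoxicity is then gauged by measuring protease activity in live cells using fluorescence.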

Experiment [5] is described as follows: qHTS assay for small molecule disruptors of the mitochondrial membrane potential - cell viability (AID 720634; calls by dose curve;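 also: human HepG2 liver cancer cells; series mostly up to about 83 µM; nearly all actives have a fitted effect of over 20% in size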). Summed up:
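Viability of HepG2 cells is scored from ATP content by luminescence; cells are exposed to compound for 1 hr at 37 C and 5% CO2, then dosed with m-MPI dye before the CellTiter-Glo reagent.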

Experiment [6] is described as follows: qHTS assay for small molecule disruptors of the mitochondrial membrane potential (AID 720635). Also: potency is read from the fitted curve at half-maximal effect. The method, boiled down:
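HepG2 cells (2,000/well) attached overnight at 37C, then took compound for 1 hr at 37C, 5% CO2. Mito-MPS dye was added for 30 min; fluorescence was read at 490/535 nm (monomers) and 540/590 nm (aggregates).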

The nature of experiment [7]: qHTS assay to test for compound auto fluorescence at 460 nm (blue) in HEK293 cells (AID 720678). Summed up: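 HEK293 cells (2,000/well, medium with 10% dialyzed FBS) attached 4-5 hr, then exposed to compound overnight at 37C, 5% CO2. Blue fluorescence read at 405/460 nm, with triamterene as reference fluorophore.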
Experiment [8] can be described thus: qHTS assay to test for compound auto fluorescence at 590 nm (red) in HEK293 cells (AID 720679). Summed up:
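HEK293 cells (2,000/well, 10% dialyzed FBS) attached 4-5 hr, then dosed with compound or DMSO and incubated overnight at 37C, 5% CO2. Red fluorescence read at 540/590 nm, Rose Bengal sodium as reference fluorophore.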

Experiment [9] in a line: qHTS assay to test for compound auto fluorescence at 535 nm (green) in HEK293 cells (AID 720680).
Experiment [10] is described as follows: qHTS assay to test for compound auto fluorescence at 535 nm (green) in HEK293 cell free culture (AID 720682). The method, boiled down:
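Compounds were pin-transferred into cell-free DMEM with 10% FBS, and green fluorescence was read at excitation 485 nm and emission 535 nm. Intensities were expressed as fluorescein-equivalent values.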

Experiment [11] in a line: qHTS assay to test for compound auto fluorescence at 590 nm (red) in HEK293 cell free culture (AID 720683). Summed up: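 Tox21 10K library compounds were pinned into cell-free DMEM with 10% FBS and fluorescence was read at excitation 540 nm. Activity is expressed as Rose Bengal sodium equivalency.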
A short description of experiment [12]: qHTS assay to test for compound auto fluorescence at 590 nm (red) in HepG2 cell free culture (AID 720684). The method, boiled down:
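Readout: intrinsic compound fluorescence at 590 nm emission after 540 nm excitation, scaled to Rose Bengal sodium. Matrix was cell-free MEM with 10% FBS; DMSO vehicle wells served as control.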

Experiment [13] in a line: qHTS assay to test for compound auto fluorescence at 460 nm (blue) in HepG2 cell free culture (AID 720685). Summed up: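 Cell-free plates of MEM plus 10% FBS received 23 nL compound or DMSO vehicle; blue-channel (405/460 nm) intensity scored against triamterene as reference fluorophore.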
Experiment [14] can be described thus: qHTS assay to test for compound auto fluorescence at 535 nm (green) in HepG2 cell free culture (AID 720686).
Experiment [15] is described as follows: qHTS assay to test for compound auto fluorescence at 460 nm (blue) in HepG2 cells (AID 720687). The method, boiled down: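 Cells (2,000/well in MEM with 10% FBS) attached overnight at 37 C, then were exposed to compound or DMSO for 1 hr at 37 C, 5% CO2. Fluorescence read at Ex/Em 405/460 nm, expressed as triamterene-equivalent signal.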
Experiment [16] can be described thus: qHTS assay to test for compound auto fluorescence at 590 nm (red) in HepG2 cells (AID 720674). The method, boiled down:
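Rose Bengal sodium served as the red fluorophore standard. HepG2 monolayers (overnight attachment, MEM with 10% FBS) were exposed to test compounds for 1 hr at 37 C and read at Ex 540/Em 590 nm.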

A short description of experiment [17]: qHTS assay to test for compound auto fluorescence at 535 nm (green) in HepG2 cells (AID 720675).
The nature of experiment [18]: qHTS assay to test for compound auto fluorescence at 460 nm (blue) in HEK293 cell free culture (AID 720681). Summed up:
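Test compounds were pinned into cell-free culture medium (DMEM with 10% FBS) and fluorescence was read directly at Ex/Em 405/460 nm. Signals were expressed as fluorescence equivalents of triamterene, with DMSO vehicle as control.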

In experiment [19] the target is Glucocorticoid receptor (Homo sapiens) (UniProt P04150). The experiment in a line: qHTS assay to identify small molecule antagonists of the glucocorticoid receptor (GR) signaling pathway (AID 720692; active = well fitted inhibition curve with a large enough effect in the signal ratio in the repeat runs, not every such curve was filed as active; the % refers to the signal ratio). Summed up:
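In a 1536-well cell format, compounds were added 4 h after seeding GR-bla HeLa cells, together with dexamethasone at 5 nM final; reporter activity was measured by FRET-substrate fluorescence following 18 h at 37 C.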

For experiment [20] the target is unchanged. The experiment in a line: qHTS assay to identify small molecule agonists of the glucocorticoid receptor (GR) signaling pathway (AID 720691; active = well fitted activation curve with a large enough effect in the signal ratio in the repeat runs, not every such curve was filed as active; the % refers to the signal ratio). Summed up: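 Compounds in DMSO, alongside positive controls, were added to GR-bla HeLa reporter cells and incubated 18 h at 37 C; GRE-driven beta-lactamase was detected by fluorescence after 2 h with FRET substrate at room temperature.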

Several values for one entry are separate records, joined by “and”; a condition that tells them apart may be missing. Identical values can stand only once. Results filed as inconclusive are left out. Activity calls are given as the source filed them. Unless noted, calls follow the shape of the dose curve; as a rule, active = well fitted curve in the direction sought with a large enough effect in the repeat runs; inconclusive = weak or mixed curves; inactive = no such curve, though single readings can be large; an effect the other way counts as inactive or inconclusive.

Glucocorticoid receptor (Homo sapiens), sequence (P04150 whole entry, looked up): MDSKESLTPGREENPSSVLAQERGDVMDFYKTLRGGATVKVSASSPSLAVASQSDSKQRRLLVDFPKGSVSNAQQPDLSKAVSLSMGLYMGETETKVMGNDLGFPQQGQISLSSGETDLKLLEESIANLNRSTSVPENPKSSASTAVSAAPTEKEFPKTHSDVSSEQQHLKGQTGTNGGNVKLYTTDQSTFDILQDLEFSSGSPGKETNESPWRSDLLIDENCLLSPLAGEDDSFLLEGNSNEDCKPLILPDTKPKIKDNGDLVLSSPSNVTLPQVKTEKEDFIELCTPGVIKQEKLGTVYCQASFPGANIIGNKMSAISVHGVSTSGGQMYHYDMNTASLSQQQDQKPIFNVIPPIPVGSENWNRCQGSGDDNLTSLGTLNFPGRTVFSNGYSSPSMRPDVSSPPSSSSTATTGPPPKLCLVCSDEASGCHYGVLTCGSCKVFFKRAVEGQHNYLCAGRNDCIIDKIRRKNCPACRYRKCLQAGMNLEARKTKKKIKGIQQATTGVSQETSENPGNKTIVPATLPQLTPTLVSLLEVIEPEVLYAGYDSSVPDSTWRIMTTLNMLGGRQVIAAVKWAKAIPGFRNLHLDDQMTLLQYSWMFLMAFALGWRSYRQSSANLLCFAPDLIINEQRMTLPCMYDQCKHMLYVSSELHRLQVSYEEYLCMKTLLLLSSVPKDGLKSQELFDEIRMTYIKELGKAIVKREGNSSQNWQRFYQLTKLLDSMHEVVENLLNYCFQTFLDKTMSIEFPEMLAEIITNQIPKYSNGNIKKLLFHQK

Take `Nc1ccncc1`: the Potency result in experiment [1], in experiment [2], in experiment [3], in experiment [4], in experiment [5] and in [6] was “inactive” each time. Also, the compound was called inactive in [7], in experiment [8], in experiment [9], in experiment [10], in experiment [11] and in experiment [12]. The result in experiment [13], in experiment [14] and in [15] was inactive.
For `N[C@@H](Cc1ccc(N(CCCl)CCCl)cc1)C(=O)O`, the Potency in experiment [1] was 13.3 µM (active) and 26.2 µM (active). The Potency entry in experiment [2], in [3], in experiment [4], in experiment [5] and in experiment [19] was “inactive” each time. Moreover, the compound was classed as inactive in experiment [16], in experiment [17], in [7], in [8], in experiment [18] and in experiment [10]. In addition, the compound was classed as inactive in experiment [11], in [12], in experiment [13], in experiment [14] and in experiment [15].
Consider `O=C(Nc1ccc(Br)cc1)c1cc(Br)cc(Br)c1O`, for which the Potency in experiment [1] is 8.41 µM (active) and 1.53 µM (active) and 12.2 µM (active); in [3] it was 944 nM (active) and 1.08 µM (active) and 2.17 µM (active); in experiment [6], 1.88 µM (active) and 543 nM (active) and 545 nM (active). Also, the Potency entry in experiment [2] and in experiment [5] was “inactive” in each case. Further, the result in experiment [16], in experiment [17], in [7], in experiment [8], in [18] and in [10] was inactive. The compound was called inactive in experiment [11], in experiment [12], in experiment [13], in experiment [14] and in experiment [15].
On to `CCN(N=O)C(N)=O`, for which the Potency entry in [1], in [2], in [3], in experiment [4], in [5] and in [6] was “inactive” in each case. Further, in experiment [20], the Potency entry was “inactive”. For the same compound, the result in experiment [16], in experiment [7], in [8], in experiment [10], in experiment [11] and in experiment [13] was inactive. Also, the call in [14] and in [15] was inactive.
With `CCC(CC)Nc1c([N+](=O)[O-])cc(C)c(C)c1[N+](=O)[O-]`, the Potency result in [1], in experiment [2], in experiment [3], in [4], in experiment [20] and in [19] was “inactive” throughout. In experiment [6], the Potency is 49.2 µM (active). Also, the compound was called inactive in experiment [7], in experiment [8], in experiment [9], in experiment [18], in experiment [10] and in experiment [11]. The result in experiment [13], in [14] and in experiment [15] was inactive.
Turning to `O=C(O)C(F)(F)C(F)(F)C(F)(F)C(F)(F)C(F)(F)C(F)(F)C(F)(F)F`, the Potency entry in experiment [1], in [2], in [3], in [4] and in experiment [5] was “inactive” throughout. Moreover, the compound was classed as inactive in experiment [17], in experiment [7], in experiment [8], in experiment [9], in experiment [18] and in experiment [10]. The result in experiment [11], in [13], in [14] and in experiment [15] was inactive.
Regarding `CCN(CC)C(=O)SCc1ccc(Cl)cc1`, the Potency entry in experiment [1], in experiment [2], in [3], in experiment [4], in experiment [5] and in experiment [20] was “inactive” throughout. Also, in experiment [19], the Potency result was “inactive”. Further, the Potency in experiment [6] was 19.9 µM (active) and 12.2 µM (active). Besides, the compound was classed as inactive in [17], in experiment [7], in experiment [8], in [9], in experiment [18] and in [10]. The compound was called inactive in experiment [11], in experiment [13], in [14] and in [15].
In the case of `CNC(=O)Oc1cccc2c1OC(C)(C)O2`, the Potency result in experiment [1], in experiment [2], in experiment [3], in experiment [4], in experiment [5] and in experiment [6] was “inactive” each time. Besides, the compound was called inactive in experiment [7], in [8], in experiment [18], in [10], in [11] and in experiment [13]. In addition, the compound was called inactive in experiment [14] and in experiment [15].
